Compounds with a hit are over-represented: about 19% of the library has one in this group of screens.
DT40 TDP1 CPT: growth inhibition of DT40 Tdp1-/-;hTDP1 cells with camptothecin (screen for TDP1 inhibitors); chicken DT40 Tdp1-/-;hTDP1 cells + 20 nM CPT, ATP luminescence, 48 h; 420,000 tested, 12% active; Potency, µM (highest dose often 46.2 µM), without a hit: top-dose activity change, negative = growth inhibition, most hits filed as inhibitors; note: nearly all actives have a fitted effect of over 55% in size
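Cell growth measured by CellTiter-Glo luminescence after a minimum 48 h, 37 C compound exposure with 20 nM CPT in Tdp1-knockout DT40 cells stably expressing hTDP1, seeded 400/well; qHTS titration format.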
DT40 TDP1 no CPT: qHTS for Inhibitors of human tyrosyl-DNA phosphodiesterase 1 (TDP1): qHTS in cells in absence of CPT. DT40 Tdp1-/- hTDP1 cells, no CPT, ATP luminescence, 48 h. Potency, µM (highest dose often 46.2 µM), for inactives: at the top dose activity change, negative = growth inhibition, actives largely listed as inhibitors. 420,000 tested, 15% active; note: nearly all actives have a fitted effect of over 55% in size
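Seeded 400 DT40-hTDP1 cells/well (vehicle DMSO, no 20 nM CPT); pinned compounds; ≥48 hr at 37 °C; CellTiter-Glo luminescence as viability measure.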
Gal4-VP16 FLuc: counter-screen for ROR gamma inhibitors: Gal4-VP16 reporter | 310,000 tested, 3.5% active | Potency, µM (doses to about 53.6 µM), without a hit: top-dose activity, negative = inhibition, usual class: inhibitors | Drosophila S2 Gal4-VP16 UAS-luciferase, luminescence, 20 h;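 note: Gal4-VP16 expression switched on by copper sulfate through the metallothionein promoter; nearly all actives have a fitted effect of over 50% in size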
RORgamma inh: ROR gamma (mouse) transcription inhibition | P51450 | Drosophila S2 Gal4-RORgamma UAS-luciferase reporter, 20 h | Potency, µM (titrated, usually from 53.6 µM), inactives show at the highest dose activity change, negative = inhibition, hits mostly inhibitors | 310,000 tested, 5.4% active; note: nearly all actives have a fitted effect of over 60% in size
Target sequence (P51450 whole entry, looked up, the tested form may be a part): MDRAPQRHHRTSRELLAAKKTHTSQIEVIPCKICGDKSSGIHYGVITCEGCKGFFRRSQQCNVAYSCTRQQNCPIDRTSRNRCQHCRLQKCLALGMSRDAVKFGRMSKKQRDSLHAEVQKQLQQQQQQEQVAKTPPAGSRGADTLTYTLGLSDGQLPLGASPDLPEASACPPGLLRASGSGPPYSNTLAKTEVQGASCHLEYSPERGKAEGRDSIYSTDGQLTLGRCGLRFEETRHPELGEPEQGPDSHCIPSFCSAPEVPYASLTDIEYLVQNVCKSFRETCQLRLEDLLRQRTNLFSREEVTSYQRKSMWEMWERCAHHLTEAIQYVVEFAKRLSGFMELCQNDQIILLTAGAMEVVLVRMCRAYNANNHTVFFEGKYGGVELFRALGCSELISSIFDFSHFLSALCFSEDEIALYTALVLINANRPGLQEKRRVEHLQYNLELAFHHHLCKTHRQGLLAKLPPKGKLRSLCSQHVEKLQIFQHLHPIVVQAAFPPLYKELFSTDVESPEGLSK
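ROR gamma transcriptional activity was tracked as Gal4-UAS luciferase output in stably transfected Drosophila Schneider cells, with compound added 1 hr before 700 uM copper sulfate induction and a 20 hr ambient-temperature incubation.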
TDP1 block: TDP1 (human) enzyme inhibition | Q9NUW8 | recombinant TDP1, AlphaScreen DNA substrate cleavage | Potency, µM (top dose mostly 130 µM), inactives show top-dose activity change, negative = inhibition, usual class: inhibitors | 350,000 tested, 0.28% active; note: nearly all actives have a fitted effect of over 40% in size
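E. coli-derived human Tdp1, 1 nM final. Cpd preinc 15 min RT; substrate 15 nM final, 5 min RT; AS bead mix 10 ug/ml final, 10 min RT. Signal loss = tyrosine-FITC cleavage. No-enzyme wells = max signal.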
An asterisk follows results filed as active; ? = inconclusive; / = no result given; [ ] = another dose, or the depositor's remark. Calls come from the whole dose curve; as a rule, active = well fitted curve in the direction sought with a large enough effect; inconclusive = small, poorly fitted or top-dose-only effect, or another doubt; inactive = no such curve, though single readings can be large; an effect the other way counts as inactive or inconclusive. % is set by controls: 0 for no effect and ±100 for the full control effect; potency is the fitted concentration of half-maximal effect.

SMILES	DT40 TDP1 CPT	DT40 TDP1 no CPT	Gal4-VP16 FLuc	RORgamma inh	TDP1 block
COc1ccc(S(=O)(=O)Nc2ccc3c(c2)OCO3)cc1OC	-14.5%	-14.7%	2.8%	?	8.2%
COc1cccc(Cn2cc(S(=O)(=O)c3ccc(C)cc3)c(=O)c3cc4c(cc32)OCO4)c1	-18.9%	-24.5%	/	/	-1.3%
COc1ccc(S(=O)(=O)Nc2ccc(N3CCOCC3)cc2)cc1[N+](=O)[O-]	-2.8%	-0.8%	-9.7%	98.0%	3.6%
CCCSCCCNC(=O)C1CCN(C(=O)c2cc3sccc3n2C)CC1	20.6µM*	20.6µM*	/	/	4.9%
COCCn1c(SCC(=O)Nc2cc(C)on2)nc2ccccc2c1=O	-8.8%	?	/	/	1.3%
N#CC1(NC(=O)Cn2ncc(Cl)c(Cl)c2=O)CCCCC1	13µM*	7.31µM*	/	/	/
Cc1cc(C)cc(OCC(=O)Nc2cccc(-c3nc4ncccc4o3)c2)c1	23.1µM*	20.6µM*	-2.0%	27.7%	6.1%
CC(=C\C(=O)O)/C(=C/c1ccco1)C(=O)O	-16.1%	20.0%	3.6%	18.9%	?
CCN(CC)C(=O)CN1CCN(Cc2ccc3c(c2)OCO3)CC1	-1.4%	-1.6%	-17.8%	-3.8%	/
CS(=O)(=O)c1ccc(C(=O)OCc2nnc(-c3ccccc3)o2)cc1[N+](=O)[O-]	3.66µM*	10.3µM*	12.6µM*	15.8µM*	7.7%
O=c1ccc(=O)n(-c2ccccc2)[nH]1	16.4µM*	?	3.0%	-9.9%	5.6%
COc1ccc(N(CC(=O)Nc2ccc(F)cc2F)S(=O)(=O)c2c(C)nn(C)c2C)cc1	-14.4%	-1.4%	1.9%	-11.5%	-0.2%
CCOc1ccc(NC(=O)C(=O)N/N=C/c2ccccc2F)cc1	1.6%	-15.2%	-22.8%	0.5%	5.9%
CCOc1ccc(CNc2ccc3c(c2)ncn3C)cc1	-12.4%	?	?	3.5%	8.7%
COc1ccc(S(=O)(=O)N2CCCCC2)cc1NC(=O)c1ccc(CS(C)(=O)=O)cc1	-5.9%	18.4µM*	/	/	1.7%
OCc1nc2ccccc2n1CCc1ccccc1	-0.8%	2.6%	/	/	3.4%
CO[C@H]1COC(=O)C/C=C\[C@@H](C)[C@H](OC)COC(=O)CCC[C@@H]1C	/	/	-14.8%[10 µM]	13.6%[10 µM]	2.6%[21 µM]
COc1cc(/C=N/NC(=S)NC(C)C)ccc1OCC(=O)Nc1c(C)cc(C)cc1C	7.31µM*	7.31µM*	0.501µM*	0.708µM*	0.6%
Cc1ccc(-n2c(=O)c3c4c(sc3n(Cc3cccc(Cl)c3)c2=O)CCC4)cc1C	?	-17.3%	/	/	2.9%
COc1ccccc1/C=C1/C(=O)N(c2cc(C)cc(C)c2)C(c2cccc([N+](=O)[O-])c2)S1(=O)=O (stereo not given)	-19.4%	?	-7.9%	13.8%	-2.3%
COC(=O)c1ccc(COC(=O)CNS(=O)(=O)c2ccc(C)cc2)cc1	9.1%	-4.0%	-10.1%	-0.4%	7.4%
COc1ccc(CSc2n[nH]c(C)n2)cc1Br	-11.9%	-21.7%	12.5%	39.9%	1.5%
CC(O)Cc1nsc(NC(=O)c2ccc(Br)o2)n1 (stereo not given)	4.11µM*	2.31µM*	-2.3%	-5.5%	-2.3%
CC(Cc1cccs1)NC(=S)Nc1ccc(Cl)c(Cl)c1 (stereo not given)	20.6µM*	?	?	7.94µM*	-5.5%
COc1ccc(-c2cc(=O)[nH]c(=O)[nH]2)cc1	4.1%	-15.6%	2.7%	-17.6%	-12.2%
SMILES	DT40 TDP1 CPT	DT40 TDP1 no CPT	Gal4-VP16 FLuc	RORgamma inh	TDP1 block
CC(=O)N(C)c1ccc(NC(=S)NC(=O)/C=C/c2ccco2)cc1	-17.3%	-9.9%	-28.8%	10µM*	-2.9%
COCc1cccc(-c2csc(C(C)(NC(C)=O)c3ccccc3)n2)c1 (stereo not given)	23.1µM*	18.4µM*	/	/	/
Cc1ccc(CN(Cc2ccco2)C(=O)COc2ccccc2C)cc1	20.6µM*	16.4µM*	/	/	-1.2%
NC(=O)Cc1ccc(C(=O)c2ccc(Cl)cc2Cl)s1	-16.4%	-9.5%	11.5%	17.8%	5.0%
CS(=O)(=O)N(CC(=O)NCCC1=CCCCC1)C1CCCCC1	-14.3%	?	-9.9%	-17.0%	4.3%
Cc1nnsc1C(=O)NC(=O)Nc1ccc(F)c(Cl)c1	3.4%	2.3%	5.3%	32.8%	6.5%
C/C(=N\NC(=O)COc1ccc(C(C)(C)C)cc1)c1ccc2c(c1)OCCO2	16.4µM*	25.9µM*	-21.9%	-5.5%	0.0%
c1ccc(C2=Nc3ccccc3NC(c3ccccc3)C2)cc1 (stereo not given)	?	14.6µM*	-3.8%	?	-5.9%
O=C(CCN1CCOCC1)N1c2ccccc2Sc2ccc(Cl)cc21	?	?	5.2%	7.0%	/
Cc1ccc(C)c(NC(=S)N(CCN(C)C)C(C)c2ccccn2)c1 (stereo not given)	3.8%	-3.7%	1.3%	?	4.6%
Cc1ccc(OCc2cc(C(=O)N(C)CCc3ccccn3)no2)cc1C	25.9µM*	?	-5.5%	23.1%	6.8%
COc1cc(C[C@H]2C(=O)OC[C@@H]2Cc2ccc(OC)c(OC)c2)ccc1O	2.37µM*	1.68µM*	1.12µM*	6.31µM*	11.9%[56.1 µM]
Cc1ccc2sc(N3CCN(C(=O)CCS(=O)(=O)c4ccc(F)cc4)CC3)nc2c1C	4.11µM*	2.59µM*	/	/	0.0%
Cc1ccc(-c2nc(CN3CCN(c4cnccn4)CC3)c(C)o2)o1	17.6%	-14.2%	1.9%	11.7%	0.0%
COC(=O)c1ccc(-n2nnnc2SC)cc1	-22.8%	0.5%	-3.4%	8.0%	3.8%
CN(C)c1ccc(NC(=O)Cc2ccccc2)c2ccccc12	-16.9%	?	29.8%	28.1%	/
C=C(CN(C)C)C(=O)c1ccc(C)cc1C	0.517µM*	0.581µM*	/	/	/
CCn1cc(/C=C(\NC(=O)c2cc(OC)c(OC)c(OC)c2)C(=O)NCCN2CCOCC2)c2ccccc21	-8.4%	11.3%	0.7%	-8.5%	3.6%
CC(=O)c1ccc(N/C=C\C(=O)c2ccc(C)cc2)cc1	0.9%	1.0%	-6.1%	-33.5%	2.5%
O=C(COC(=O)C1C2CC3OC(=O)C1C3C2)Nc1ccccc1 (stereo not given)	-14.5%	-8.3%	0.4%	-41.0%	0.0%
CCOc1cc(/C=C2\C(=O)N(c3cccc(C(=O)O)c3)N=C2C(F)(F)F)ccc1OCC(=O)Nc1ccccc1OC	/	/	-0.7%	1.1%	-7.1%
